Measured values taken from PubChem BioAssay (EPA / NIEHS).
Records with an inconclusive call do not appear. Calls of active or inactive are those of the source. How the source made its calls, unless noted: active means hit-call score of the fitted dose curve at least 0.9, where 1 is the maximum; inconclusive means response in the unintended direction; inactive means score below 0.9.

Assays:
[1] = ATG_M_19_TRANS: Attagene TRANS-FACTORIAL HepG2 Assay for M19 Transcription Factor (Internal Marker) (AID 2282974); details: HepG2 Attagene TRANS-FACTORIAL M19 internal marker reporter
In short: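 Fluorescence of 6-FAM-labelled reporter cDNA fragments, separated by capillary electrophoresis, served as the readout. These derived from HepG2 cells carrying transfected GAL4-UAS reporter units after 24 h dosing, with DMSO as negative control.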

[2] = ATG_GAL4_TRANS: Attagene TRANS-FACTORIAL HepG2 Assay for GAL4 (Internal Marker) (AID 2282976); details: HepG2 Attagene TRANS GAL4 internal marker reporter
In short: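 In transfected human HepG2 liver cells dosed 24 h, GAL4 reporter mRNA serves as a baseline marker. Detection by RT-PCR with fluorescent capillary electrophoresis, activity fitted upward relative to DMSO.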

[3] = target: Oxysterols receptor LXR-beta (Homo sapiens) (UniProt P55055); assay: ATG_LXRb_TRANS: Attagene TRANS-FACTORIAL HepG2 Assay for human Liver X Receptor beta (LXRb) (AID 2282981); details: HepG2 Attagene TRANS GAL4-LXRb reporter, mRNA
In short: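 HepG2 cells transiently transfected with multiple reporter transcription units carrying chimeric NR-Gal4 proteins acting on GAL4-UAS reporters; compound exposure 24 h. Reporter mRNA quantified by RT-PCR, 6-FAM labelling, HpaI digestion and capillary electrophoresis; gain of signal versus DMSO.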

[4] = target: human Peroxisome Proliferator-activated Receptor alpha (PPARa), PPARA (gene 5465) (UniProt Q07869); assay: ATG_PPARa_TRANS: Attagene TRANS-FACTORIAL HepG2 Assay for human Peroxisome Proliferator-activated Receptor alpha (PPARa) (AID 2283001)
human Peroxisome Proliferator-activated Receptor alpha (PPARa), PPARA (gene 5465), sequence (Q07869 whole entry, looked up, the tested form may be a part): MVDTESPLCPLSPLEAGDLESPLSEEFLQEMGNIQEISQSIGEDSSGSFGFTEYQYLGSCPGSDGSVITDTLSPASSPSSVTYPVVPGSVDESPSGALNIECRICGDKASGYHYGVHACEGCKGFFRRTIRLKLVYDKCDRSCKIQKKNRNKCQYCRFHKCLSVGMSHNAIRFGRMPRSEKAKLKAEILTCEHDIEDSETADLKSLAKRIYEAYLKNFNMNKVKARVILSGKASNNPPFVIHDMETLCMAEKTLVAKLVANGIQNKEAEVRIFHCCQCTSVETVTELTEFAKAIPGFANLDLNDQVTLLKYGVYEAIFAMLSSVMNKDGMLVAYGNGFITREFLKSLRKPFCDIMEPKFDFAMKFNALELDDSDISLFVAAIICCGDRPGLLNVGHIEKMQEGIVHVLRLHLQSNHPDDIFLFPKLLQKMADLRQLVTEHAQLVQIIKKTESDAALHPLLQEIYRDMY
In short: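 HepG2 cells transiently transfected with multiplexed GAL4-UAS reporter units and chimeric NR-Gal4 constructs were dosed for 24 h. Reporter mRNA was measured by RT-PCR with fluorescent labelling and capillary electrophoresis; gain of signal fitted against DMSO.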

[5] = target: human RAR-related Orphan Receptor gamma (RORg), RORC (gene 6097) (UniProt P51449); assay: ATG_RORg_TRANS: Attagene TRANS-FACTORIAL HepG2 Assay for human RAR-related Orphan Receptor gamma (RORg) (AID 2283011)
human RAR-related Orphan Receptor gamma (RORg), RORC (gene 6097), sequence (P51449 whole entry, looked up, the tested form may be a part): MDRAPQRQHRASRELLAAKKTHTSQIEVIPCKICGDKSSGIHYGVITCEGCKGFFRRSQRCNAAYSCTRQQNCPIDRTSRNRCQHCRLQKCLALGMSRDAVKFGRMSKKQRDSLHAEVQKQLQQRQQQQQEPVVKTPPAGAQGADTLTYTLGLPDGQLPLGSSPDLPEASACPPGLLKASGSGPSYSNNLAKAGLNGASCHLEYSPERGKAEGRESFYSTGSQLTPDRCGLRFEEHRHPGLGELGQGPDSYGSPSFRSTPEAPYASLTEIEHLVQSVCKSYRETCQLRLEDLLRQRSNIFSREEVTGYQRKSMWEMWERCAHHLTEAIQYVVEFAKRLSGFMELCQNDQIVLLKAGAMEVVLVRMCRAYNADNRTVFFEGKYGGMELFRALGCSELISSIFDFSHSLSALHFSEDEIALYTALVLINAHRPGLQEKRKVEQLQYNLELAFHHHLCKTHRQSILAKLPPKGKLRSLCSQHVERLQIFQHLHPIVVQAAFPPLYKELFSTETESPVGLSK
In short: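 Reporter transcripts from a transfected RORg-GAL4 chimera in HepG2 cells were quantified 24 h after dosing by RT-PCR, 6-FAM labelling, HpaI digestion and capillary electrophoresis; increases over DMSO baseline were fitted.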

[6] = target: human Thyroid Receptor alpha (THRa1), THRA (gene 7067) (UniProt P10827); assay: ATG_THRa1_TRANS: Attagene TRANS-FACTORIAL HepG2 Assay for human Thyroid Receptor alpha (THRa1) (AID 2283014)
human Thyroid Receptor alpha (THRa1), THRA (gene 7067), sequence (P10827 whole entry, looked up, the tested form may be a part): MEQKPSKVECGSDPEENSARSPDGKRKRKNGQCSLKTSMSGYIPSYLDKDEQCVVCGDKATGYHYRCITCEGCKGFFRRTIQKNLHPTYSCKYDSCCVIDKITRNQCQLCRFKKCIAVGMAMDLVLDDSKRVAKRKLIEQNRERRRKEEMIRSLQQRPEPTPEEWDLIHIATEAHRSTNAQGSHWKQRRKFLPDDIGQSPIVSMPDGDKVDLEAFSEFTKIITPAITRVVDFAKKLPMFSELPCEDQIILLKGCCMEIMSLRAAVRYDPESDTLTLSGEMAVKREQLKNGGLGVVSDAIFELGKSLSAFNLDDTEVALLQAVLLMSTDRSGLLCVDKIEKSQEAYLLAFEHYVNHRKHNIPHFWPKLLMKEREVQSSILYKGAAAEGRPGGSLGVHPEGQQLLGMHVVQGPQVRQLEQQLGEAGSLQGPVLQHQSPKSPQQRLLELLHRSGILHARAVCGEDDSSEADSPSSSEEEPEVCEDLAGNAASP
In short: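 Transcripts from GAL4-UAS-driven reporters, measured after 24 h compound exposure by RT-PCR plus capillary electrophoresis of 6-FAM-labeled fragments, were fitted for gain of signal relative to DMSO. Cells: transiently transfected HepG2 expressing NR-Gal4 chimeras.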

[7] = target: Nuclear receptor subfamily 4 group A member 2 (Homo sapiens) (UniProt P43354); assay: ATG_NURR1_TRANS: Attagene TRANS-FACTORIAL HepG2 Assay for human Nuclear Receptor Related Protein 1 (NURR1) (AID 2282985); details: HepG2 Attagene TRANS reporter, mRNA readout
Nuclear receptor subfamily 4 group A member 2 (Homo sapiens), sequence (P43354 whole entry, looked up, the tested form may be a part): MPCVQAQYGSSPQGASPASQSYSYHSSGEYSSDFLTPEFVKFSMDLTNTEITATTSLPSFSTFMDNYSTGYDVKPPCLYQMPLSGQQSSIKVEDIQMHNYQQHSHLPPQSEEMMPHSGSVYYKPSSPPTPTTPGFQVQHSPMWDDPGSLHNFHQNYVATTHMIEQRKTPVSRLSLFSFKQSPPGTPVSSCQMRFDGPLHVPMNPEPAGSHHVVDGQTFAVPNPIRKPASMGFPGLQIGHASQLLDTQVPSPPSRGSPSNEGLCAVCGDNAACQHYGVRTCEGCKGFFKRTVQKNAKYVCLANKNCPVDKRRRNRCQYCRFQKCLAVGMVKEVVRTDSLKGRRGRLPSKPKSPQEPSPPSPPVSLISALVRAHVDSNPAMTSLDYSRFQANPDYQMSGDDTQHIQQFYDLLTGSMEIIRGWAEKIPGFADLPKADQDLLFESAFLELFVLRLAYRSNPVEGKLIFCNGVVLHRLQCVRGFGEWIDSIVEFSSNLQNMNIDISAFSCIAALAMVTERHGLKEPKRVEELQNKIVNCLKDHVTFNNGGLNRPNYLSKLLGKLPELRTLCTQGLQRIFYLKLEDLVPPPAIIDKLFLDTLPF
In short: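 HepG2 cells transiently transfected with GAL4-UAS reporter units and chimeric NR-Gal4 constructs; chemical exposure 24 h. Reporter mRNA quantified by RT-PCR, fluorescent labelling and capillary electrophoresis; gain of signal fitted relative to DMSO baseline.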

[8] = target: human Peroxisome Proliferator-activated Receptor delta (PPARd), PPARD (gene 5467) (UniProt Q03181); assay: ATG_PPARd_TRANS: Attagene TRANS-FACTORIAL HepG2 Assay for human Peroxisome Proliferator-activated Receptor delta (PPARd) (AID 2283002)
human Peroxisome Proliferator-activated Receptor delta (PPARd), PPARD (gene 5467), sequence (Q03181 whole entry, looked up, the tested form may be a part): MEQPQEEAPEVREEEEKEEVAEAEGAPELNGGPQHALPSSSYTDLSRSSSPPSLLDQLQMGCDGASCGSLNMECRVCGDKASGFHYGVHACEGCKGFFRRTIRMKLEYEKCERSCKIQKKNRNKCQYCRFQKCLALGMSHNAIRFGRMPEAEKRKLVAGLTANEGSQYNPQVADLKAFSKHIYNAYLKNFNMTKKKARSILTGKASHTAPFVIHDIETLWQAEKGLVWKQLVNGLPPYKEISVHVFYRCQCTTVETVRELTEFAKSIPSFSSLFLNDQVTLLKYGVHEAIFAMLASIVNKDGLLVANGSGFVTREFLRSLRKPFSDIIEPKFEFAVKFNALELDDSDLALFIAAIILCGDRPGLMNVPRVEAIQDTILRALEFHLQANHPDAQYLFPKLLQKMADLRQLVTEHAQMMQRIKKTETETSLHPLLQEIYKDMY
In short: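 Multiplexed trans-activation format: HepG2 liver cells expressing exogenous NR-Gal4 chimeras and GAL4-UAS reporters were exposed for 24 h. Reporter mRNA was detected by RT-PCR with capillary electrophoresis fluorescence; activity fitted as gain of signal relative to DMSO.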

[9] = target: Oxysterols receptor LXR-alpha (Homo sapiens) (UniProt Q13133); assay: ATG_LXRa_TRANS: Attagene TRANS-FACTORIAL HepG2 Assay for human Liver X Receptor alpha (LXRa) (AID 2282980); details: HepG2 Attagene TRANS reporter, LXRa transactivation
Oxysterols receptor LXR-alpha (Homo sapiens), sequence (Q13133 whole entry, looked up, the tested form may be a part): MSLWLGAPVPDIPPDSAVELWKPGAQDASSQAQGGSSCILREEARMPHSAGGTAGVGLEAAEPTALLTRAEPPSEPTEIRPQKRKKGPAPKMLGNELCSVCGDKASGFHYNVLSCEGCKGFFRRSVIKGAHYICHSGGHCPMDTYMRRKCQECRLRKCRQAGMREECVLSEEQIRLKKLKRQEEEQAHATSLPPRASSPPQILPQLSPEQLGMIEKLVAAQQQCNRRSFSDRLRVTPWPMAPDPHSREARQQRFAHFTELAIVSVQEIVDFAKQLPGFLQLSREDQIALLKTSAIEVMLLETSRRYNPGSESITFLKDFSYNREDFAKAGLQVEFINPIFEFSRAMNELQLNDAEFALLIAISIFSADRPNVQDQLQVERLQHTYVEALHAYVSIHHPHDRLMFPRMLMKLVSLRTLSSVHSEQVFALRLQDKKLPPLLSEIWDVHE
In short: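 Chemical-induced reporter mRNA measured by RT-PCR with fluorescent labelling and capillary electrophoresis after 24 h dosing of transiently transfected HepG2 cells expressing exogenous NR-Gal4 chimeras; increases scored against DMSO baseline.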

[10] = target: human Vitamin D Receptor (VDR), VDR (gene 7421) (UniProt P11473); assay: ATG_VDR_TRANS: Attagene TRANS-FACTORIAL HepG2 Assay for human Vitamin D Receptor (VDR) (AID 2283022)
human Vitamin D Receptor (VDR), VDR (gene 7421), sequence (P11473 whole entry, looked up, the tested form may be a part): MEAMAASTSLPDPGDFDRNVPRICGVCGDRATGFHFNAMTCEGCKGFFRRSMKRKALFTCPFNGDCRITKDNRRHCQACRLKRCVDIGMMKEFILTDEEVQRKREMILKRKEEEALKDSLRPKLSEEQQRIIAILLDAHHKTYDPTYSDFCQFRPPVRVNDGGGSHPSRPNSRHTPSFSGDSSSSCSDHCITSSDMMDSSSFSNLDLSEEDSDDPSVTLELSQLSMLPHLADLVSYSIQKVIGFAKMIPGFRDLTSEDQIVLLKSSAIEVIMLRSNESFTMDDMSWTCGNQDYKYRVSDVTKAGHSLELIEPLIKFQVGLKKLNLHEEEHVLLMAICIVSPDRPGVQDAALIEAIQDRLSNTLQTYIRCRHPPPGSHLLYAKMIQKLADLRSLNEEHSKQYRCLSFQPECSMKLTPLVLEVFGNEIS
In short: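 Transactivation by an exogenous VDR-Gal4 chimera in transiently transfected HepG2 cells was measured as reporter transcript level 24 hours after chemical treatment. RT-PCR products were analysed by capillary electrophoresis and fitted in the positive direction relative to DMSO.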

[11] = target: Peroxisome proliferator-activated receptor gamma (Homo sapiens) (UniProt P37231); assay: OT_PPARg_PPARgSRC1_0480: Odyssey Thera (OT) 8-hour Protein-Complementation Assay for Peroxisome Proliferator-activated Receptor Gamma / SRC-1 Co-activator (AID 2283387);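 further: nuclear to cytoplasmic split Venus YFP fluorescence ratio reporting PPARg SRC-1 interaction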
In short: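 Split-YFP (IFP1/IFP2) PPARg/SRC-1 reporter, HEK293T, 37 °C, 5% CO2; 8 h compound; formaldehyde fix + Draq5; high-content imaging, N/C ratio, ≥350 cells/image, positive direction vs DMSO.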

[12] = target: Peroxisome proliferator-activated receptor gamma (Homo sapiens) (UniProt P37231); assay: OT_PPARg_PPARgSRC1_1440: Odyssey Thera (OT) 24-hour Protein-Complementation Assay for Peroxisome Proliferator-activated Receptor Gamma/ SRC-1 Co-activator (AID 2283388);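 further: nuclear to cytoplasmic ratio of reconstituted Venus YFP fluorescence in fixed imaged cells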
In short: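 Readout is the 488 nm N/C fluorescence ratio from fixed, Draq5-stained HEK293T cells after 24 h compound exposure. Cells carried transiently transfected PPARg and SRC-1 fused to Venus fragments, transfected 48 h before treatment.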

[13] = target: Cellular tumor antigen p53 (Homo sapiens) (UniProt P04637); assay: TOX21_p53_BLA_p2_ratio: Tox21 HCT-116 p53 Agonism Beta-lactamase Assay, Ratio, Phase 2 (AID 2283592)
Cellular tumor antigen p53 (Homo sapiens), sequence (P04637 whole entry, looked up): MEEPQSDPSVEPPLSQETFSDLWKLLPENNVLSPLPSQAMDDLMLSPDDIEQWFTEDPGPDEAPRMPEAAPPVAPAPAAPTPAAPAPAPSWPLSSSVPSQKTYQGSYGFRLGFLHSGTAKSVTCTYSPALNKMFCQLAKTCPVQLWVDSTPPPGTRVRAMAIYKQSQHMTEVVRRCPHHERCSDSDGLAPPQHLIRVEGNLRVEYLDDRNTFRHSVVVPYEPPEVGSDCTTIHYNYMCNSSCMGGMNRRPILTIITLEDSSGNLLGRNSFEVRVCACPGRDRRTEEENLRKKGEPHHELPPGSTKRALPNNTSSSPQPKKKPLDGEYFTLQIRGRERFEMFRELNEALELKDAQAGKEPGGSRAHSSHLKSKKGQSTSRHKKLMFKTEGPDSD
In short: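 Gain-of-signal p53 agonism was scored from the beta-lactamase FRET ratio (460/530 nm, 405 nm excitation) in HCT116 cells treated 16 h at 37C, 5% CO2, with DMSO serving as negative control and baseline.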

[14] = TOX21_p53_BLA_p4_viability: Viability Assessment in the Tox21 HCT-116 p53 Agonism Beta-lactamase Assay, Phase 4 (AID 2283597);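 further: hits lower the luminescence signal meaning cytotoxicity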
In short: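 Following a 16 h exposure at 37C, the treated HCT116 wells were first read for the FRET ratio. They were then lysed with CellTiter-Glo, and ATP luminescence was recorded after 30 min at room temperature.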

[15] = TOX21_p53_BLA_p5_viability: Viability Assessment in the Tox21 HCT-116 p53 Agonism Beta-lactamase Assay, Phase 5 (AID 2283600)
In short: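 After the 460/530 nm beta-lactamase measurement, the wells received an ATP-detection luciferase reagent; signal was read 30 min later at RT. Compound treatment lasted 16 h on cells pre-incubated 5 h post-seeding.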

[16] = ACEA_ER_AUC_viability: ACEA Biosciences xCELLigence Real-Time Cell Analysis on Estrogen Receptor Agonism for Viability (AID 2283782);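 further: continuous compound exposure with impedance area under curve over 80 h; hit means loss of impedance signal meaning reduced cell growth or viability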
In short: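 T-47D human breast cells in phenol red-free RPMI1640 with 10% charcoal-stripped FBS were dosed with an 8-point 1:4 dilution series from 100 uM top final concentration, in duplicate. Impedance-based growth was followed for 80 h; AUC analysed versus DMSO.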

[17] = TOX21_p53_BLA_p2_viability: Viability Assessment in the Tox21 HCT-116 p53 Agonism Beta-lactamase Assay, Phase 2 (AID 2283591);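 further: compound exposure lasted 16 h at 37 °C; actives lower the ATP signal meaning cytotoxicity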
In short: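 HCT-116 p53-bla cells (4000/well) rested 5 h at 37C, then received compounds in DMSO (217-fold dilution) for 16 h at 37C, 5% CO2. After the CCF4 read, CellTiter-Glo was added; ATP luminescence was read after 30 min at room temperature.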

[18] = TOX21_p53_BLA_p3_viability: Viability Assessment in the Tox21 HCT-116 p53 Agonism Beta-lactamase Assay, Phase 3 (AID 2283593);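 further: cells exposed to compound for 16 h before reading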
In short: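 HCT-116 cells (4000/well) rested 5 h at 37C, then got DMSO compounds by pin tool (217-fold dilution) for 16 h at 37C, 5% CO2. After the bla read, CellTiter-Glo was added and luminescence read at 30 min, room temperature.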

[19] = target: Bile acid receptor (Homo sapiens) (UniProt Q96RI1); assay: ATG_IR1_CIS: Attagene CIS-FACTORIAL HepG2 Assay for human Nuclear Receptor Subfamily 1 Group H Member 4 (NR1H4), IR1 submotif (AID 2282946; active means hit-call score of the fitted dose curve at least 0.9, where 1 is the maximum; inactive means score below 0.9); details: IR1 reporter transcription, actives raise or lower the signal
Bile acid receptor (Homo sapiens), sequence (Q96RI1 whole entry, looked up): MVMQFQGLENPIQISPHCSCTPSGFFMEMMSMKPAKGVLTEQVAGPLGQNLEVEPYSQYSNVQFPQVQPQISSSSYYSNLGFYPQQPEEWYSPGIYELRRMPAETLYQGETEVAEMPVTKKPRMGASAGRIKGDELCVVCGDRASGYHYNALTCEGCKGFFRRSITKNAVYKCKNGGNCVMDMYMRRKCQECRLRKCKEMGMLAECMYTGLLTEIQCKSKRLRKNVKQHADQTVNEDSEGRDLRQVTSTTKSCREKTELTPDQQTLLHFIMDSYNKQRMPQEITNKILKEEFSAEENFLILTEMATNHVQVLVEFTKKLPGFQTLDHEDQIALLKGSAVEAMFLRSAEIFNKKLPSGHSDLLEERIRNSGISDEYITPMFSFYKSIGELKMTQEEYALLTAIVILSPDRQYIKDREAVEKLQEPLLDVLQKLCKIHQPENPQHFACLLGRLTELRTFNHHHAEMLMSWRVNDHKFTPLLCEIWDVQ
In short: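 Transient MRTU transfection, HepG2; 24 h dosing; RNA → RT-PCR → 6-FAM primer extension → HpaI digest → capillary electrophoresis fluorescence. Gain/loss of signal fitted relative to DMSO.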

[20] = target: Nuclear receptor subfamily 1 group I member 3 (Homo sapiens) (UniProt Q14994); assay: ATG_CAR_TRANS: Attagene TRANS-FACTORIAL HepG2 Assay for human Constitutive Androstane Receptor (CAR) (AID 2282969); details: HepG2 Attagene TRANS-FACTORIAL CAR reporter;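 further: activators raise reporter mRNA above DMSO so AC50 marks induction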
Nuclear receptor subfamily 1 group I member 3 (Homo sapiens), sequence (Q14994 whole entry, looked up, the tested form may be a part): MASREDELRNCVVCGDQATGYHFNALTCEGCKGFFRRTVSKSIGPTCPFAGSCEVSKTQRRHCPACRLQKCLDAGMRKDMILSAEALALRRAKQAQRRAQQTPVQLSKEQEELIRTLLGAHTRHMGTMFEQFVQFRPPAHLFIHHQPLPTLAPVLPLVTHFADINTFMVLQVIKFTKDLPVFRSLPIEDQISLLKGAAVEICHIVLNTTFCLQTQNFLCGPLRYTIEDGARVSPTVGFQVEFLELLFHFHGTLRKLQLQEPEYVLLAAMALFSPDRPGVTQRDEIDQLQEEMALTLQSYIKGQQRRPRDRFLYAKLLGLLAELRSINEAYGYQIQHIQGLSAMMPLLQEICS
In short: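 HepG2 cells transiently transfected with multiplexed GAL4-UAS reporter units expressing chimeric NR-Gal4 proteins; compound exposure 24 h. Reporter mRNA measured by RT-PCR, 6-FAM labelling, HpaI digestion and capillary electrophoresis; gain-of-signal fitted against DMSO baseline.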

Measured: AC50

CCNCC
inactive: [1] | [2] | [3] | [4] | [5] | [6]

C[N+](C)(C)CC(=O)[O-]
inactive: [7] | [4] | [8] | [5] | [6]

O=CNC(N1CCN(C(NC=O)C(Cl)(Cl)Cl)CC1)C(Cl)(Cl)Cl (stereo not given)
not listed: [1] | [4] | [5] | [17] | [18] | [19] | [20]
inactive: all other assays above

COC(=O)COc1ccc(Cl)cc1Cl
inactive: [1] | [2] | [5] | [6] | [17] | [13] | [18] | [14] | [15]

CC(C)COP(=O)(OCC(C)C)OCC(C)C
inactive: [19] | [6] | [10] | [17] | [14]

ClC1=C(Cl)[C@]2(Cl)[C@@H]3[C@@H](Cl)[C@H](Cl)C[C@@H]3[C@@]1(Cl)C2(Cl)Cl
inactive: [19] | [20] | [1] | [4] | [6] | [16]

CC(C)C#N
inactive: [1] | [2] | [9] | [3] | [4] | [8] | [6] | [11] | [12] | [16]

CCCCOC(=O)CCC(=O)OCCCC
inactive: [20] | [2] | [7] | [4] | [8] | [5] | [6] | [17]

Cc1cc(C)c(C2=C(OC(=O)CC(C)(C)C)C3(CCCC3)OC2=O)c(C)c1
inactive: [19] | [20] | [1] | [2] | [7] | [11] | [12] | [16]

[Cl][Sb]([Cl])[Cl]
active: [16] 87.8 µM
inactive: [20] | [9] | [3] | [8] | [5] | [6] | [17] | [13] | [14] | [15]

O=[N+]([O-])O
inactive: [1] | [2] | [11] | [12] | [17] | [18] | [14] | [15] | [16]

CCC1CCC(=O)O1 (stereo not given)
inactive: [4] | [8] | [5] | [6] | [10] | [16]

CC1CCC(=O)O1 (stereo not given)
active: [16] 50 µM
inactive: [1] | [7] | [5] | [6] | [13]

CCOC(=O)C1OC1(C)c1ccccc1 (stereo not given)
not listed: [2] | [5] | [6] | [8] | [10] | [19]
inactive: all other assays above

O=P(O)(Oc1ccccc1)Oc1ccccc1
not listed: [1] | [5] | [8] | [14] | [15] | [18]
inactive: all other assays above
